From PubChem BioAssay
Compounds with a hit are over-represented: about 4% of the library has one in this group of screens.
D1 PAM: enhances dopamine response at the human D1 receptor. potentiation, % at 10 µM. P21728. HEK293 TREx D1 cells, calcium flux, dopamine EC20 potentiation. AID 504651. actives 0.036% (n = 360,000); in the data active = potentiation above about 30%; note: 0% is about no effect
Glioma ERSR ind: inducers of ER stress response in human glioma cells | U87-MG GRP78 promoter luciferase reporter, 16 h | Potency, µM, inactives show at the top dose activation, usual class: activators | actives 0.02% (n = 420,000) | AID 602332; active = well fitted activation curve with a large enough effect; inconclusive = small, poorly fitted or top-dose-only effect; inactive = no such curve, though single readings can be large or run the other way; note: potency is the fitted concentration of half-maximal effect; series mostly up to about 76 µM; % of control where 0% means no effect; nearly all actives have a fitted effect of over 35% in size
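Stably transfected U87-MG glioma cells carrying a GRP78-based luciferase sensor; 16 h compound incubation. Luminescence end-point read 10 min after Bright-Glo addition at room temperature.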
D1 agonist: agonists of human D1 dopamine receptor | activation, % at 2 µM | actives 1% (n = 360,000) | AID 504660 | P21728 | HEK293 T-REx D1 cells, calcium flux, agonist mode; note: 0% is about no effect
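Tetracycline-induced HEK293 TREx D1 cells, force-coupled to calcium signalling, were dye-loaded with a no-wash calcium kit. Compound was pin-added after a 10 s baseline. Fluorescence was read kinetically at 1 cycle/s for 180 s, with calcium rises flagged as agonism.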
TRHR agonist: agonists of human TRH receptor; activation, % at 2 µM; TRHR cells, calcium flux fluo-8, FDSS agonist mode; AID 493084; actives 0.18% (n = 360,000); P34981; note: 0% is about no effect
Target sequence (P34981 whole entry, looked up): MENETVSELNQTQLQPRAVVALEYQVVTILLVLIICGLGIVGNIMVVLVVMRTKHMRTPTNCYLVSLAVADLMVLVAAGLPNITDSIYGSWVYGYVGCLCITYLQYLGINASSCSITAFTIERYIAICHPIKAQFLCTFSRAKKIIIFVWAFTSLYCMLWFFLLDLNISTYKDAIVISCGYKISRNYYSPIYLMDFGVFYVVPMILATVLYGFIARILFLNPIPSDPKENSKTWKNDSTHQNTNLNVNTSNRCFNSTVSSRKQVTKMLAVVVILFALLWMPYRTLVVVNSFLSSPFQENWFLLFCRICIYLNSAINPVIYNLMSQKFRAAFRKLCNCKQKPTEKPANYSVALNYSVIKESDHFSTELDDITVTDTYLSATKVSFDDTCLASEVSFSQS
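In this calcium-flux screen, cells bearing human TRHR are dye-loaded with fluo-8, baselined for 10 cycles, then exposed to library compounds; positive kinetic calcium responses during the agonist phase mark hits, with TRH as control.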
D1 antag: blocks dopamine activation of the human D1 receptor. actives 3.2% (n = 360,000). activity change, negative = inhibition, % at 10 µM. HEK293 TREx D1 cells, calcium flux, dopamine EC80; hits give low values. AID 504652. P21728; in the data active = activity change below about -30%; note: % is set by controls: 0 for no effect and ±100 for the full control effect
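Inducible Hek293 Trex D1 cells (tetracycline, overnight, 30 C). Calcium dye 30–90 min RT. Antagonist mode: EC80 dopamine added after 180 s compound read.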
TRHR PAM: TRH receptor (human) allosteric enhancement; P34981; actives 0.66% (n = 360,000); TRHR cells, fluo-8 calcium fluorescence, EC20 TRH enhancement; enhancement, % at 2 µM; in the data active = enhancement above about 30%; note: 0% is about no effect
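TRHR-expressing cells loaded with fluo-8 calcium dye were read kinetically (ex 480/em 530) during compound addition, then stimulated with an EC20 of TRH (10 nM final). Enhancement of the Gq-mediated intracellular calcium response was scored.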
* = called active by the depositor; ? = inconclusive; · = no result given; ! = not confirmed by another sample. Cut-off read from the data, not from the text of the source, unless noted: active = activation above about 30%; inactive = the rest.

SMILES	D1 PAM	Glioma ERSR ind	D1 agonist	TRHR agonist	D1 antag	TRHR PAM
O=C(NCc1ccc(F)cc1)C1CCN(C(=O)c2ccc(-n3ccc4ccccc43)s2)CC1	-5	-1%	3	0	-31*	-2
COc1cc(C)nc(NCc2ccccc2)n1	-3	-2%	4	0	3	-3
COc1cccc(N2CCN(C(=O)c3cc4c(=O)n(Cc5cccs5)ccc4nc3C)CC2)c1	1	-3%	2	0	7	0
CCCC1=[N+](CC(=O)c2ccc(Br)cc2)CCn2cccc21	-6	-2%	1	1	-1	2
CCC1(c2ccccc2)NC(=O)N(CC(=O)Nc2cc(S(=O)(=O)N3CCCCCC3)ccc2OC)C1=O (configuration not stated)	-10	-1%	16	1	-4	-1
S=C(NC1CCCC1)NC1CC1	-5	-2%	6	0	-41*	18
COc1ccccc1N/C=C(\C#N)c1nc2ccccc2[nH]1	-4	-7%	4	0	3	-2
CCCCOc1ccc(S(=O)(=O)N2CCN(c3ccccc3OCC)CC2)cc1	-2	-3%	9	0	-17	32*
Nc1nonc1-n1nnc(C(=O)N/N=C/c2cccs2)c1-c1ccc2c(c1)OCO2	5	-2%	102*	6	25	14
CC(=O)Nc1ccc(SCC(c2ccccc2)N2CCN(C)CCC2=O)cc1 (configuration not stated)	·	-2%	·	·	·	·
CCC1Oc2ccccc2N(CC(=O)NCCC2=CCCCC2)C1=O (configuration not stated)	-1	-5%	6	-1	-34*	-1
COC(=O)c1ccccc1-c1cc(C)cc2c1OC(CNC(=O)c1cc(C)on1)C2 (configuration not stated)	·	5%	·	·	·	·
O=[S+]([O-])(c1ccc(-c2ccccc2)cc1)N1CCN([S+](=O)([O-])c2ccc3c(c2)OCCO3)CC1	-2	·	1	2	4	-3
Cc1c(-c2ccccc2)nc2ccccc2c1C(=O)Oc1ccc([N+](=O)[O-])cc1	-7	-2%	3	0	-33*	-4
O=C(COC(=O)c1cc2c(s1)CCCC2)Nc1ccc(Cl)cn1	-5	-3%	3	-1	5	-2
OCCN1CCN(CC(O)COCCOc2ccc(Br)cc2)CC1 (configuration not stated)	-5	0%	7	0	-8	2
CC(=O)Nc1cc(C(=O)NCc2ccc(F)cc2)ccc1Sc1ccc(C)cc1	-1	-2%	-3	-1	-39*	5
O=C(COc1ccc2c3c(c(=O)oc2c1)CCCC3)NCCCN1CCOCC1	-9	?	9	0	-30*	1
CCc1sc(C(=O)NCCc2ccc(S(N)(=O)=O)cc2)cc1Br	-2	-2%	-1	0	-30*	-4
CC(C)(C)c1ccc(C(=O)NCCC(=O)NNC(=O)COc2ccccc2F)cc1	·	-2%	·	·	·	·
COc1ccccc1OC(C)C(=O)Nc1cccc(-c2nc3ccccc3o2)c1 (configuration not stated)	-1	4%	32*	-1	-8	6
CCc1ccc(C(=O)C(C)OC(=O)CNS(=O)(=O)c2ccc(C)cc2)cc1 (configuration not stated)	-3	-1%	32*	-1	5	2
COc1cccc(N2CCN(C(=S)Nc3cccc(C)c3)CC2)c1	-1	-3%	8	-1	-4	0
COCCN(C)C(=O)c1cnn(-c2nccc(-c3cc(OC)ccc3OC)n2)c1C	·	0%	·	·	·	·
Cc1ccc(NC(=O)CCC(=O)N2Cc3ccccc3Oc3ncccc32)c(C)c1	-4	-4%	8	-2	-10	19
SMILES	D1 PAM	Glioma ERSR ind	D1 agonist	TRHR agonist	D1 antag	TRHR PAM
COc1ccc(C2Nc3ccccc3C(=O)N2c2ccccc2)cc1Cn1cc([N+](=O)[O-])cn1 (configuration not stated)	0	-2%	1	1	-4	9
Cn1c(=O)oc2cc(S(=O)(=O)N3CCC(C(=O)NCC4COc5ccccc5O4)CC3)ccc21 (configuration not stated)	-7	-1%	1	0	-35*	-5
O=C(C1CC12CCN(Cc1cccc3cccnc13)CC2)N1CCN(Cc2cccs2)CC1 (configuration not stated)	·	-3%	·	·	·	·
CCOc1cc(/C=C/C(=O)c2ccc(OC)c(CN3CCOCC3)c2)cc(Br)c1O	-5	3%	41*	40*	-1	-7
CCN1CCN(C(=O)CCCCCn2c(=O)[nH]c3cc(C(=O)OC)ccc3c2=O)CC1	-4	-5%	1	0	-9	-1
Cc1cc(Cl)ccc1OCCCC(=O)NNC(=O)c1ccccc1O	2	-2%	12	0	-7	-2
COC(=O)CCCC(=O)N1CCCC(C(=O)c2ccccc2SC)C1 (configuration not stated)	-5	-2%	3	-1	-20	1
Cc1ccnc(NC(c2cc(C)ccc2O)c2ccc3cccnc3c2O)c1 (configuration not stated)	-2	·	0	-1	-50*	-1
CC1CN(C(=O)CCC(=O)NCc2cccs2)c2cc(Cl)ccc2O1 (configuration not stated)	4	-2%	4	-1	-1	8
Cc1ccc(/C=C2\Oc3c(ccc(O)c3CN3CCN(CCO)CC3)C2=O)cc1	0	-2%	32*	22	-11	-2
COC(=O)C1=C(C)N(C(C)C)C(=O)C1(NC(=O)c1ccc(C(C)(C)C)cc1)C(F)(F)F (configuration not stated)	-2	-1%	2	-1	0	-6
CC(C)C(C(=O)Nc1ccccc1F)N1C(=O)c2ccccc2C1=O (configuration not stated)	·	-6%	·	·	·	·
CCN1CCc2nc3sc(C(=O)c4ccc(F)cc4)c(N)c3cc2C1	0	2%	30*	5	-14	-9
Cc1cc(Cl)c(OCCCNCc2ccccc2)c(Br)c1	3	-5%	32*	7	29	4
COC(=O)c1ccccc1S(=O)(=O)N1CCC(C(=O)OCc2ccc([N+](=O)[O-])cc2)CC1	-2	-4%	13	1	-40*	-2
C/C(O)=c1/ccc2cccc3nc(C)nc1c23	4	-1%	47*	11	-1	-1
OC(c1cccnc1)c1ccc2c(c1)CN(Cc1ccc(-c3ccccc3Cl)o1)CCO2 (configuration not stated)	·	2%	·	·	·	·
O=C(NC(=S)Nc1ccccc1N1CCOCC1)c1sc2ccccc2c1Cl	2	0%	-1	0	11	1
C=Cc1cc2c(s1)c1cnn(Cc3ccccc3F)c(=O)c1n2C	5	·	2	-1	13	-2
